A short description of assay [1]: P-glycoprotein substrates identified in KB-3-1 adenocarcinoma cell line, qHTS therapeutic library screen (AID 1346986). Further: nearly all actives have a fitted effect of over 60% in size.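 Further: potency means the concentration at half of the fitted maximal effect; potency is for cytotoxicity meaning loss of cell viability.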 A digest of the protocol: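 Resistance attributable to P-gp was assessed by comparing AC50 in KB-8-5-11 with parental KB-3-1 and by tariquidar reversal. Cells were exposed 72 h and viability read by CellTiter-Glo.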
(In qHTS, concentration-response curves come from the screen itself.)

Assay [2] can be described thus: Primary qHTS for inhibitors of nuclear receptor binding SET domain protein 2 (NSD2) in an isogenic RCH-ACV NSD2 p.E1099K mutant (9B) (AID 1645876). Further: nearly all actives have a fitted effect of over 70% in size. Further: potency means the concentration at half of the fitted maximal effect.
A short description of assay [3]: Primary qHTS for inhibitors of nuclear receptor binding SET domain protein 2 (NSD2) in an RCH-ACV wild type WT cells (2C) (AID 1645877). Further: nearly all actives have a fitted effect of over 70% in size. Further: potency means the concentration at half of the fitted maximal effect.
In assay [4] the target is Glutathione peroxidase 1 (Homo sapiens) (UniProt P07203). The assay is described as follows: Primary qHTS Assay for Inhibitors of Recombinant Selenoprotein Glutathione Peroxidase 1 (GPX1) (AID 1845191). Further: nearly all actives have a fitted effect of over 65% in size. Further: potency means the concentration at half of the fitted maximal effect. A digest of the protocol: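 Recombinant GPX1 (10 nM final) was preincubated with compound for 30 min at room temperature, then reacted with 1 mM GSH, 0.5 mM CHP, 0.5 mM NADPH and 100 nM glutathione reductase; NADPH fluorescence (340/450 nm) was read at 0 and 15 min.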

The target in assay [5] is Catechol O-methyltransferase (Homo sapiens) (UniProt P21964). As to the kind of experiment: Confirmatory Screen for Target Class Profiling of Small Molecule Inhibitors of Methyltransferases (AID 1745852). On activity change, negative = inhibition: on the % scale 0 is the no-effect control and ±100 the full control effect. To be noted: MTase-Glo luminescence, SAH detection, recombinant enzyme; measured here: COMT max response; stronger effect = lower value.
The target in assay [6] is Guanidinoacetate N-methyltransferase (Homo sapiens) (UniProt Q14353). The assay is described as above. As to conditions: activity change, negative = inhibition: at 57.3 µM (top of the series) unless noted.
Assay [7] has as its target Nicotinamide N-methyltransferase (Homo sapiens) (UniProt P40261). Described as above. As to conditions: MTase-Glo luminescence, SAH detection, recombinant enzyme; measured here: NNMT max response; stronger effect = lower value.
The target of assay [8] is Phenylethanolamine N-methyltransferase (Homo sapiens) (UniProt P11086). The description is as above. As to conditions: MTase-Glo luminescence, SAH detection, recombinant enzyme; measured here: PNMT max response; stronger effect = lower value.
Assay [9] has as its target Tyrosine-protein kinase Yes (Homo sapiens) (UniProt P07947). The assay is described as follows: qHTS for small molecule inhibitors of Yes1 kinase: Primary Screen (AID 686947). Further: potency means the concentration at half of the fitted maximal effect; nearly all actives have a fitted effect of over 60% in size. A digest of the protocol:
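Yes1 (4 nM) preincubated 20 min with compound, then 60 min room-temperature reaction with 0.1 mM ATP and 0.3 mg/mL poly(E4Y) in pH 7.5 Tris, 10 mM MgCl2. ADP measured by ADP-Glo luminescence, normalised to enzyme/no-enzyme controls.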

Assay [10] is described as follows: qHTS for small molecule inhibitors of Yes1 kinase: Counter Assay (AID 686950).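 Further: no kinase present so only ADP-Glo detection of a fixed ADP amount is tested; luminescence from ADP-Glo reporting ADP in a fixed ATP and ADP mixture; 0% = DMSO wells with ATP plus ADP and -100% = ATP-only wells without ADP.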 The procedure, abridged: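 Enzyme-free ADP-Glo interference check: compounds were preincubated 20 min in buffer, then an ATP/ADP mix (0.08 mM ATP, 0.02 mM ADP final) was added for 60 min at room temperature before two-step ADP-Glo luminescence detection.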

Records with an inconclusive call do not appear. The source made the active and inactive calls. The call rests on the fitted dose curve; in most records, active means well fitted curve in the direction sought with a large enough effect; inconclusive means small, poorly fitted or top-dose-only effect, or another doubt; inactive means no such curve, though single readings can be large; an effect the other way counts as inactive or inconclusive.

Chain of Glutathione peroxidase 1 (Homo sapiens) (P07203 whole entry, looked up): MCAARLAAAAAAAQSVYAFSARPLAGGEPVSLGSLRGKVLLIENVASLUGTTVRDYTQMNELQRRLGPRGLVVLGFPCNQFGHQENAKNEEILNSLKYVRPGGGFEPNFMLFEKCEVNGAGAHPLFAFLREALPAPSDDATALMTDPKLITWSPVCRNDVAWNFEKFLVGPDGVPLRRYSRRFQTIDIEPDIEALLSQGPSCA
Chain of Phenylethanolamine N-methyltransferase (Homo sapiens) (P11086 whole entry, looked up): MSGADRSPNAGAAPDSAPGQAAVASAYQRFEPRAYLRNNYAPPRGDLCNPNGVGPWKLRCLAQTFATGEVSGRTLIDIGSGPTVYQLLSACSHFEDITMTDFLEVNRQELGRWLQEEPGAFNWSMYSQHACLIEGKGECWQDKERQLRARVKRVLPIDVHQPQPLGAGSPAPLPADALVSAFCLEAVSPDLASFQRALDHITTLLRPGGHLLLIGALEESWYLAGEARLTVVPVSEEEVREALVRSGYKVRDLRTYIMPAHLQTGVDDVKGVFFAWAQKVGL
Chain of Catechol O-methyltransferase (Homo sapiens) (P21964 whole entry, looked up): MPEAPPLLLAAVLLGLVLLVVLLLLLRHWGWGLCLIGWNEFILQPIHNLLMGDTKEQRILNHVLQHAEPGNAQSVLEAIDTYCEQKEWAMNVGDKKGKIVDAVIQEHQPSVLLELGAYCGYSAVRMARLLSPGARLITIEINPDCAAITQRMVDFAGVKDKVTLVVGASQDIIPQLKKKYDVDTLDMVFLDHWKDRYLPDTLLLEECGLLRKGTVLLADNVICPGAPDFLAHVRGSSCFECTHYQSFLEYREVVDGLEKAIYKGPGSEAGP
Chain of Nicotinamide N-methyltransferase (Homo sapiens) (P40261 whole entry, looked up): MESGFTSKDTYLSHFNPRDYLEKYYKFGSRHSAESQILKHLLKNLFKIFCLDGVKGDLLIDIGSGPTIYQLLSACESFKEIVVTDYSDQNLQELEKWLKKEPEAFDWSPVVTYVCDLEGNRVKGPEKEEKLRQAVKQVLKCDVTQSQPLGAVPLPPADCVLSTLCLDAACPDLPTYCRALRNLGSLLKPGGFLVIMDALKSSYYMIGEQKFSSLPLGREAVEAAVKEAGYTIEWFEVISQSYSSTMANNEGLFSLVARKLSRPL
Chain of Tyrosine-protein kinase Yes (Homo sapiens) (P07947 whole entry, looked up): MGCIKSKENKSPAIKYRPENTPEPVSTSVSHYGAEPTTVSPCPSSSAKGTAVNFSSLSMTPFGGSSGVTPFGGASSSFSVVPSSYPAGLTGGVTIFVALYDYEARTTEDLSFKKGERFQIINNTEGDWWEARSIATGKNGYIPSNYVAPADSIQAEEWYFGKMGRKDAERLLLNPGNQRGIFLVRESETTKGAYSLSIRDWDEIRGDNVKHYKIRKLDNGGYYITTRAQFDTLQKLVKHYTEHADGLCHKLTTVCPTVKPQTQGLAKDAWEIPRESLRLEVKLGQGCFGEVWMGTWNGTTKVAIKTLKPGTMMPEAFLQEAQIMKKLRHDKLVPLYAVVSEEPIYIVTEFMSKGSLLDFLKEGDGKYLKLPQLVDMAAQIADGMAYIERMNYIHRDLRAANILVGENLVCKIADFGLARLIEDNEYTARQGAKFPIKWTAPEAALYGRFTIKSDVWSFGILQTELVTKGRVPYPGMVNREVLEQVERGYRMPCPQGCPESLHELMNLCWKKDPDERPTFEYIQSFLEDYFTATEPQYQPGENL

For the compound `COc1cc2ncnc(Nc3ccc(NC(=O)c4ccccc4)cc3)c2cc1OC`, the Potency in assay [1] was 20.6 µM (active); in assay [2], 8.2 µM (active); in assay [3] it was 5.8 µM (active). For the same compound, in assay [4], the Potency result is “inactive”.

Consider `CS(=O)(=O)c1ccc([C@@H](C[C@H]2CCC(=O)C2)C(=O)Nc2cnccn2)cc1Cl`, for which the Potency entry in [1], in assay [2], in assay [3] and in assay [4] was “inactive” in each case.

Consider `O=C(NCCc1c[nH]c2ccc(O)cc12)c1ccc2ccccc2c1O`, for which the Potency in assay [1] is 8.2 µM (active). The Potency result in [4] is “inactive”.

On to `S=c1ssc2c1CCC2`, for which the Potency entry in [1], in assay [2] and in [3] was “inactive” each time. In addition, the values for the activity in assay [5], in assay [7] and in [8] were -2.41%, -69.9% and -71%, respectively. For the same compound, the activity change, negative = inhibition in assay [6] amounted to 0%. The Potency in assay [4] was 14.3 µM (active).

As for `CC(C)n1cnc2c(NCc3cccc(C(F)(F)F)c3)ncnc21`, the Potency entry in [1] and in assay [4] was “inactive” each time.

As for `NC(=O)c1ncn(C2O[C@H](CO)[C@@H](O)[C@H]2O)c1N` (stereo partly specified), the Potency result in [1], in assay [2] and in [3] was “inactive” each time.

In the case of `Cc1cc2ncc(-c3ccccc3)nc2cc1C`, the Potency entry in [1], in [2], in assay [3] and in assay [4] was “inactive” throughout.

In the case of `COc1ccc(CCNCc2ccc(OCc3ccc(Cl)nc3)c(OC)c2)cc1OC`, the Potency result in [1] and in assay [4] was “inactive” throughout.

With `Nc1ccn([C@H]2O[C@@H](CO)[C@H](O)[C@H]2O)c(=O)n1`, the Potency was 3.66 µM (active) in [1], 0.0206 µM (active) in assay [2] and 0.0164 µM (active) in assay [3].

`CC(C)(N)c1cc(C(=O)N[C@@H]2CCc3ccc(Oc4ccnc5c4CCC(=O)N5)cc3C2)cc(C(F)(F)F)c1`: the figures for the Potency in assay [1], in [2] and in [3] were 18.4 µM (active), 11.6 µM (active) and 14.6 µM (active), respectively. The Potency entry in assay [4] was “inactive”.

Turning to `CCOC(=O)N1CCN(C(=O)Cn2sc3nc(C)cc(C)c3c2=O)CC1`, the Potency result in assay [1] and in [4] was “inactive” in each case.

Turning to `CC(=O)[C@H]1CCC2C3CCC4=CC(=O)CC[C@]4(C)C3[C@H](O)C[C@@]21C` (stereo partly specified), the Potency result in [1], in assay [2], in assay [3] and in assay [4] was “inactive” each time.

Take `Nc1ccc(-c2cnc(N)c(-c3ccc(Cl)cc3)c2)cn1`: in [1], the Potency entry is “inactive”. Further, the Potency in [2] and in assay [3] was 14.6 µM (active) each time. The activity in assay [5] was -71.5%; in assay [7], -33.1%; in assay [8], -5.01%. For the same compound, in assay [6], the activity change, negative = inhibition is -1.94%.

Take `COc1ccc2c(c1O)OC(C)(C)c1c-2ccc2c1C(=O)N(c1ccc(C(=O)c3ccccc3)cc1)C2=O`: the Potency result in assay [1] and in assay [4] was “inactive” throughout.

As for `Clc1cc(Cl)c2c(c1)N=C1CCCCCN1C2`, the Potency result in assay [1], in assay [2], in assay [3] and in assay [4] was “inactive” throughout.

For the compound `Nc1nc(N)c2nc(-c3cccc(O)c3)cnc2n1`, the Potency in [1] is 5.8 µM (active); in [2], 1.64 µM (active); in [3], 1.46 µM (active). Further, the Potency result in assay [4] is “inactive”.

Consider `CN(c1ccc(NC(=O)Nc2ccc(OC(F)(F)F)cc2)cc1)c1ccnc(Nc2cccc(S(N)(=O)=O)c2)n1`, for which the Potency was 0.0823 µM (active) in [9], 18.4 µM (active) in assay [1], 3.66 µM (active) in assay [2] and 1.03 µM (active) in assay [3]. In addition, the outcome in [10] is “inactive”. For the same compound, the Potency entry in assay [4] was “inactive”.

On to `COc1ccc2cc1Oc1ccc(cc1)CC1c3cc(c(OC)cc3CCN1C)Oc1c(OC)c(OC)c(OC)c3c1C(C2)N(C)CC3` (stereo unspecified), for which the Potency entry in assay [1], in [2], in assay [3] and in assay [4] was “inactive” in each case.

In the case of `O=C(Nc1cccc(Nc2nccc(Nc3cccc(C(F)(F)F)c3)n2)c1)C1CC1`, the Potency in assay [1] is 5.8 µM (active); in assay [2] it was 3.66 µM (active); in [3], 2.59 µM (active). In addition, the Potency result in assay [4] is “inactive”.

As to `COc1cc2ncnc(Sc3nnc(C)s3)c2cc1OC`, the Potency is 18.4 µM (active) in [1], 2.91 µM (active) in assay [2] and 3.26 µM (active) in assay [3]. Moreover, the Potency entry in assay [4] was “inactive”.

Take `CSc1cc2c(s1)c1cnn(Cc3ccccc3F)c(=O)c1n2C`: the Potency result in [1], in assay [2] and in [3] was “inactive” throughout.

`CCCn1cnc2c(NCc3ccc(C)s3)nc(N[C@H](CC)CO)nc21`: the Potency result in [1] and in [4] was “inactive” throughout.

On to `N#Cc1c2nc3ccccc3nc2n2ccc(NC(=O)c3cccs3)cc12`, for which the Potency in assay [1] was 23.1 µM (active); in assay [2] it was 1.16 µM (active); in [3], 1.16 µM (active). In [4], the Potency result is “inactive”.

`Cc1cc(-c2nc(C(=O)Nc3cn(C4CCOCC4)nc3C(N)=O)co2)ccn1`: the Potency in assay [1] was 16.4 µM (active); in assay [2] it was 9.2 µM (active); in [3], 16.4 µM (active). Besides, in assay [4], the Potency result was “inactive”.

In the case of `O=C1/C(=C/c2ccc(O)c(O)c2)Oc2ccccc21`, the Potency entry in assay [1] was “inactive”. The Potency was 1.84 µM (active) in [2] and 2.06 µM (active) in assay [3].

Regarding `O=C(O)c1c[nH]c2c(ccc3ccccc32)c1=O`, the Potency entry in assay [1], in [2], in assay [3] and in assay [4] was “inactive” each time.

For the compound `Cc1cc(Nc2cc(C)c(C#N)c(NC(C)CCCC(C)(C)O)n2)n[nH]1` (stereo unspecified), the Potency is 1.46 µM (active) in assay [1], 1.03 µM (active) in assay [2] and 1.16 µM (active) in assay [3]. The Potency entry in assay [4] is “inactive”.

The record behind these values is PubChem BioAssay (NCATS).
